Data reported in ChEMBL document CHEMBL4513149, “CO-ADD screening of MMV (CH) - MMV compounds” (2021).
Measured potencies and affinities stand elsewhere.

Key:
[1] = system: Staphylococcus aureus; settings: Concentration 20 uM; ASSAY_TEST Inhibition of Bacterial Growth; detection method Absorption (OD600); MEDIA CAMHB; plate type 384well; NBS; CORNING #3640; time 18 hr
[2] = system: Escherichia coli; settings: Concentration 20 uM; ASSAY_TEST Inhibition of Bacterial Growth; detection method Absorption (OD600); MEDIA CAMHB; plate type 384well; NBS; CORNING #3640; time 18 hr

SMILES	Inhibition [1] [%]	Inhibition [2] [%]
Cc1cc(Cl)ccc1NC(=O)CCc1ccc(S(=O)(=O)NCC(C)C)cc1	6.84	9.61
O=C(Nc1ccc(F)c(-c2nc3cc(-c4ccccc4)cnc3[nH]2)c1)N1CCCC1	13.16	-0.3
CNC(=O)c1nn(C)c2c1C(C)(C)Cc1cnc(Nc3ccc(N4CCN(C)CC4)cc3)nc1-2 [MILCICLIB]	15.75	10.4
CC(C)c1ncc(-c2ccncc2)c([C@H]2CC[C@H](CNC(=O)c3cccnc3)CC2)n1	19.09	13.72
Cc1ccc(S(=O)(=O)Nc2ccc(CN3CCN(C(=O)c4cccc(C#N)c4)CC3)cc2)cc1	8.99	3.52
CN1CCCN(C(c2ccccc2)c2ccc(Cl)cc2)CC1 (configuration not stated) [HOMOCHLORCYCLIZINE]	14.31	4.77
FC(F)(F)c1cccc(-c2nc3c(NCc4ccncc4)nccc3[nH]2)c1	9.41	5.83
Cc1cc(C)c2cc(C(=O)NC3CCCCCCC3)[nH]c2c1	16.44	7.15
CCS(=O)(=O)N(Cc1ccco1)Cc1cc2ccc(C)cc2nc1O	9.79	-2.16
O=[N+]([O-])c1cn2c(n1)OC[C@@H](OCc1ccc(OC(F)(F)F)cc1)C2 [PRETOMANID]	14.36	4.79
Cc1noc(C)c1C(=O)N1CCCC(c2[nH]c3c(C)cccc3c2-c2ccncc2)C1 (configuration not stated)	19.72	12.41
c1cc(C2=NCCN2)cc(-c2cc(-c3ccc(C4=NCCN4)cc3)no2)c1	5.99	8.18
CNC1C(OC2C(OC3C(O)C(O)C(NC(=N)N)C(O)C3NC(=N)N)OC(C)C2(O)C=O)OC(CO)C(O)C1O.CNC1C(OC2C(OC3C(O)C(O)C(NC(=N)N)C(O)C3NC(=N)N)OC(C)C2(O)C=O)OC(CO)C(O)C1O.O=S(=O)(O)O.O=S(=O)(O)O.O=S(=O)(O)O (configuration not stated)	2.48	8.5
C[C@H](C(N)=O)N1CCCC[C@@H]1c1ccc(OCc2cccc(F)c2)cc1	12.73	2.14
O=C(NC1CCCCC1)N1CCN(Cc2ccc3c(c2)OCO3)CC1	15.03	4.44
O=C(c1[nH]nc2c1CCCC2)N1CCN(Cc2ccc3c(c2)OCO3)CC1	14.51	7.99
CCN(CC)C(=O)N1CCN(C)CC1 [DIETHYLCARBAMAZINE]	20.12	7.97
CCCNC(=O)N1CCC2(CC1)CC(=O)c1cc(C)ccc1O2	20.33	10.17
CCN(CC)CCCCCCNc1cc(OC)cc2c(C)ccnc12.Cc1ccc(S(=O)(=O)O)cc1	18.42	7.48
N#Cc1ccc(-c2cnc(N)c(-c3ccc(C(N)=O)cc3)n2)cc1	16.7	7.7
Cc1ccc(-c2nc(CN(Cc3ccccn3)C(C)C)cs2)o1	63.05	8.22
COc1ccc(Oc2ccc([C@@H](C)N(C)c3ncc4c(N)nc(N)nc4n3)cc2)cc1	53.21	13.92
Cc1ccc2[nH]c(C3CCCNC3)c(-c3ccncc3)c2c1.Cl.Cl (configuration not stated)	42.59	2.54
CCNC(=O)C(C)Nc1nc(-c2cccnc2)nc2sc(C)c(C)c12 (configuration not stated)	4.74	10.74

SMILES	Inhibition [1] [%]	Inhibition [2] [%]
Nc1ncnc2[nH]nc(Cc3cccc4ccccc34)c12	12.91	7.05
CCCc1ccc(S(=O)(=O)Nc2ccc(CN3CCN(CC4CC4)CC3)cc2)cc1	18.92	6.87
CC(C)(C)OC(=O)N1CCN(c2nccc(-c3ccc(-c4ccc(Cl)cc4)s3)n2)CC1	15.85	9.45
COc1cc(OC)cc(C(=O)NCC2Cc3cc(Cl)cc(-c4ccncc4)c3O2)c1 (configuration not stated)	16.01	10.63
COc1ccc(Cn2cnc3c(-c4ccco4)nc(Cl)nc32)cc1	20.69	10.18
O=C(Nc1ccnc(-c2cccnc2)n1)c1cc(C(F)(F)F)cc(C(F)(F)F)c1	15.63	6.19
Cc1cccc(NC(=O)c2cc(S(=O)(=O)N(C)c3ccc(F)cc3)ccc2Cl)n1	12.32	7.88
Cl.Cl.Cl.NS(=O)(=O)c1cncc(-c2ccc3nccc(-c4cn[nH]c4)c3n2)c1	9.83	6.62
N#Cc1ccc(-c2ccc(OCC(N)=O)cc2)cc1	6.41	-3.93
CN(C(=O)c1cc2c(-c3cncnc3)cccc2[nH]1)c1ccccc1	12.46	10.65
COc1cc2ncnc(NC3CCN(Cc4ccccc4)CC3)c2cc1OC	7.78	-0.93
O=C(NCc1cc(Cl)cc(Cl)c1)c1c(C(F)(F)F)nc2ccccn12	22.39	10.43
CC(C)NCC(=O)Nc1cccc(C(=O)Nc2cccc(C(F)(F)F)c2)c1	3.81	-2.15
COc1cc(-c2cc(-c3ccc(S(C)(=O)=O)cc3)cnc2N)ccc1O	12.87	6.84
Nc1nccc2ccc(Oc3ccncc3)cc12	12.81	7.44
CCc1ccc([C@@H]2C[C@H](C(F)(F)F)n3ncc(C(=O)NCc4ccc(OC)cc4)c3N2)cc1	5.55	-1.62
CCC(C)NC(=O)c1ccc(NC(=O)C2(c3ccccc3)CCCC2)cc1 (configuration not stated)	13.32	-4.39
COc1ccc(-c2cnc3ccc(NCc4ccc(S(N)(=O)=O)cc4)nn23)cn1	19.01	10.16
Cc1nn(C(=O)Nc2cccc(C(F)(F)F)c2)c(C)c1Sc1ncccn1	14.85	7.79
COC(=O)C1=C(C)NC(C)=C(C(=O)OC(C)C)C1c1cccc2nonc12 (configuration not stated) [ISRADIPINE]	3.78	-1.04
Cc1cc(Nc2ccncc2)n2nc(C)c(-c3ccccc3Cl)c2n1	12.68	7.54
CC(C)(C)n1nc(Cc2ccc(F)c(Cl)c2)c2c(N)ncnc21	12.68	11.38
CCc1nc2ccc(Cl)cn2c1C(=O)NCc1ccc(N2CCC(c3ccc(OC(F)(F)F)cc3)CC2)cc1 [TELACEBEC]	17.2	13.17
Cl.c1ccc(C[C@@H]2CN(c3nccc(Oc4ccc(-n5ccnc5)cc4)n3)CCN2)cc1	21.29	8.76

SMILES	Inhibition [1] [%]	Inhibition [2] [%]
CCOc1ccc(-c2nc(NC(=O)CS(=O)(=O)c3ccccc3)sc2C)cc1	3.82	-0.36
CN1CCCC1CCO[C@](C)(c1ccccc1)c1ccc(Cl)cc1.O=C(O)/C=C/C(=O)O (some centres not stated)	18.42	10.75
CC(=O)Nc1ccc(-c2noc(CC3CCCN(Cc4cccc(F)c4C)C3)n2)cc1 (configuration not stated)	14.07	3.97
N=C(N)c1ccc(-c2cc(-c3ccccc3)on2)cc1	23.63	12.9
Cc1ccc(-c2cc(C(=O)Nc3cccnc3)c3cc(Br)ccc3n2)cc1	16.17	9.4
O=C(c1ccc(NCCO)cc1)C1C[C@H]1c1ccc(Cl)cc1 (some centres not stated)	8.07	-0.72
Clc1ccc(CN2CCN(C3=NCCN3)CC2)cc1Cl	14.27	4.2
CCCCOC(=O)Nc1cc2nc(C3CCCCC3)[nH]c2cc1N1CCCC1	9.54	-0.47
COc1ccc(N(CCc2cccc(C)n2)C(C)=O)cc1	18.62	6.06
CCc1ccccc1-n1c(C)cn2c3c(=O)n(C(C(=O)OC)C(C)C)c(=O)n(C)c3nc12 (configuration not stated)	5.27	7.91
CC(=O)N1CCc2cc3nc(C)cc(C)c3cc21	14.4	5.79
CC(C)(C(=O)Nc1ccc(F)cc1)n1cc(-c2ccccc2F)cn1	21.36	9.99
CC(C)(CN)c1nc(-c2ccc(Cl)c(O)c2)c(-c2ccnc(N)n2)[nH]1.O=C(O)C(F)(F)F.O=C(O)C(F)(F)F	18.2	12.46
CC(C)(C)n1nc(Cc2cccc3ccccc23)c2c(N)ncnc21	2.05	-5.14
COc1cccc(NC(=O)c2c(NC(=O)c3cccnc3)sc3c2CCC3)c1	17.01	4.69
COc1ccc(C2CC(c3cccs3)=NN2C(=O)c2ccco2)cc1OC (configuration not stated)	19.66	11.75
CC(C)n1ncc2c(C(=O)NCC(c3cccs3)N3CCOCC3)cc(-c3ccccc3)nc21 (configuration not stated)	11.85	3.42
FC(F)(F)c1cc(NCCc2ccccc2)nc(-c2ccccn2)n1	-9.89	-6.09
O=C(C1CCN(c2nnc(-n3cccc3)s2)CC1)N1CCC(Cc2ccccc2)CC1	17.77	6.98
CS(=O)(=O)c1ccc(C(=O)N(CC2CCCO2)c2nc3ccccc3s2)cc1[N+](=O)[O-] (configuration not stated)	17.15	7.54
O=C(C1CCN(c2nnnn2-c2ccccc2)CC1)N1CCc2ccccc2C1	18.44	5.61
Nc1ncnc2c1ncn2C[C@@H](O)[C@@H](O)C(=O)O [ERITADENINE]	13.9	8.78
O=C(Nc1c(O)cccc1-c1nc2c(C(=O)O)cccc2o1)c1cc(-c2ccccc2)on1	0.11	-12.15
